RGS4 inhibitor: human RGS4 inhibition. P49798. Transcreener GDP fluorescence polarization, RGS4-accelerated GTP hydrolysis. Potency, µM (top dose mostly 114 µM), inactives show at the top dose activity change, negative = inhibition, usual class: inhibitors. 390,000 compounds, 0.039% hits. AID 504845; further: nearly all actives have a fitted effect of over 75% in size
Target sequence (P49798 whole entry, looked up): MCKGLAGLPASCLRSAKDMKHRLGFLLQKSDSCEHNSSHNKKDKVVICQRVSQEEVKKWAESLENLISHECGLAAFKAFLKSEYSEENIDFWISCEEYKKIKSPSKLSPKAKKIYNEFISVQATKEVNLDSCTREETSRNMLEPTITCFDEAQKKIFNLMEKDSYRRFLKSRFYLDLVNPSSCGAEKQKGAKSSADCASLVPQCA
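MLSMR compounds (23 nl, pin-transferred) preincubated 10 min at room temperature with a 500nM (2x) first reagent, then RGS4 at 900nM (2x) plus Transcreener GDP mix added; fluorescence polarization (620/688 nm) read before and after 90 min at 30 °C.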
BLM inh: inhibitors of human Bloom syndrome helicase BLM; 350,000 compounds, 0.2% hits; P54132; Potency, µM (series often up to 56.1 µM), for the others: at the highest dose activity change, negative = inhibition, hits mostly inhibitors; recombinant BLM DNA unwinding, fluorescence dequenching; AID 2528;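 further: plate controls were vehicle for no effect and no enzyme for full effect; nearly all actives have a fitted effect of over 35% in size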
TDP1 inh: TDP1 (human) enzyme inhibition | Potency, µM (series often up to 130 µM), inactives show at the highest dose activity change, negative = inhibition, usual class: inhibitors | recombinant TDP1, AlphaScreen DNA substrate cleavage | AID 485290 | Q9NUW8 | 350,000 compounds, 0.28% hits; further: nearly all actives have a fitted effect of over 40% in size
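Compounds were preincubated with Tdp1 (1 nM final) for 15 min at room temperature before substrate (15 nM final) started a 5 min reaction; beads (10 ug/ml final) were then added for 10 min before AlphaScreen detection.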
RECQ1 inh: RECQ1 (human) helicase inhibition; P46063; RECQ1 DNA unwinding, red fluorescence kinetic read; Potency, µM (series often up to 57.3 µM), inactives show at the highest dose activity, negative = inhibition, actives largely listed as inhibitors; 240,000 compounds, 0.54% hits;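 further: plate controls were vehicle for no effect and no enzyme for full effect; nearly all actives have a fitted effect of over 30% in size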
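RECQ1T1 50 nM; forked duplex (20 bp + 30-nt ss tails) 200 nM, ATP 2 mM final; pH 8.0, 2 mM MgCl2, 2.5 ug/ml poly(dI-dC); 15 min compound preincubation; discontinuous kinetic read over 2 h at RT.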
KAT2A inh: inhibitors of human GCN5L2 histone acetyltransferase; Q92830; GCN5L2 HAT assay, ThioGlo1 CoA-SH fluorescence; Potency, µM (doses to about 58.9 µM), for inactives: at the top dose activity change, negative = inhibition, most hits filed as inhibitors; 390,000 compounds, 0.21% hits
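Titration-based screen in which CoA formation is detected via maleimide probe ThioGlo1 (50uM) turning fluorescent on thiol reaction; substrates H3(1-25) 75uM and acetyl-CoA 70uM, GCN5L2 20nM, 20 min incubation at room temperature.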
APE1 inh: APE1 (human) endonuclease inhibition; P27695; recombinant APE1, TAMRA/BHQ-2 abasic DNA cleavage fluorescence; Potency, µM (highest dose often 65.8 µM), without a hit: at the highest dose activity change, negative = inhibition, most hits filed as inhibitors; 350,000 compounds, 0.35% hits; AID 2517;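 further: plate controls were vehicle for no effect and reference inhibitor for full effect; nearly all actives have a fitted effect of over 55% in size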
Target sequence (P27695 whole entry, looked up): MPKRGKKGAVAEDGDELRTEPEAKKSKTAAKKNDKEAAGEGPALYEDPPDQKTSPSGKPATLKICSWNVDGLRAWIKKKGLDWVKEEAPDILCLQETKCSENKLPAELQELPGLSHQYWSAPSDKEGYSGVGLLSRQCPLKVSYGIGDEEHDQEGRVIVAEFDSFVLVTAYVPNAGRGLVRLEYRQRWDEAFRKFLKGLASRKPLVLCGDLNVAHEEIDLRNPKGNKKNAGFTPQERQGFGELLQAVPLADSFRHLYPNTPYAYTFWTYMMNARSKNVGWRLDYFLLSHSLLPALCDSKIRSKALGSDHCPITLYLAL
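APE1 at 0.75 nM preincubated 15 min at room temperature with compound. Reaction then started with 50 nM double-stranded THF-abasic substrate labelled with TAMRA/BHQ-2, and 525/598 nm fluorescence read kinetically. Activity taken as third-minus-first read difference, normalized to DMSO and NSC13755 controls.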
Numbers without * were called inactive; i = inactive; ? = inconclusive; / = not tested or not shown; ! = not active in a repeat; [ ] = remark or other dose. Shown are actives, neighbours in structure and some others; about 0.87% of the full set was active somewhere. The call rests on the fitted dose curve; in most records, active means well fitted curve in the direction sought with a large enough effect; inconclusive means small, poorly fitted or top-dose-only effect, or another doubt; inactive means no such curve, though single readings can be large; an effect the other way counts as inactive or inconclusive. Unless noted, on the % scale 0 is the no-effect control and ±100 the full control effect; potency means the concentration at half of the fitted maximal effect.

SMILES	RGS4 inhibitor	BLM inh	TDP1 inh	RECQ1 inh	KAT2A inh	APE1 inh
N#C/C(=C\c1ccc(-c2cc(Cl)ccc2Cl)o1)C(=O)Nc1cccc2ncccc12	3µM*	/	/	/	-17%	/
COc1cc2c(cc1O)CCN[C@@]21CS[C@H]2c3c(OC(C)=O)c(C)c4c(c3C(COC1=O)N1C2C2c3c(cc(C)c(OC)c3O)CC([C@@H]1O)N2C)OCO4 (stereo partly drawn)	/	10µM*	/	/	-20%	/
COC(=O)c1ccc2c(c1)C(C)(C)C(/C=C/c1ccc(O)cc1)=[N+]2C	?	-1%	6%	13µM*	-26%	?
NC(N)=NCCC[C@H](NC(=O)CNC(=O)c1ccccc1)C(=O)Nc1cc(C(F)(F)F)ccc1Cl	/	/	-3%	/	/	/
CC(/C=C/C=C(C)/C=C/C(=O)O)=C\C=C\C=C(C)\C=C\C=C(C)\C=C\C(=O)O	/	/	2.8µM*	11µM*	/	2.5µM*
CN(C)Cc1c(O)c(Cl)cc2c3c(c(=O)oc12)CCCC3	3%	2%	-1%	1%	?	-2%
O=C(O)c1ccc(NC2=C/C(=N/S(=O)(=O)c3ccccc3)c3ccccc3C2=O)cc1	-5%	14µM*	9%	-7%	-11%	?
CCCCOCc1cc(CN2CCN(c3cccc(Cl)c3)CC2)c(O)c2ncccc12	14%	-4%	10%	/	20µM*	/
CCc1nn2c(=O)cc(COc3ccc(/C=C4\C(=N)N5N=C(C)SC5=NC4=O)cc3)nc2s1	-51%	13µM*	?	?	?	?
NCCCC[C@H](NC(=O)[C@H](CCCN=C(N)N)NC(=O)[C@H](CO)NC(=O)[C@H](CCCN=C(N)N)NC(=O)[C@@H](N)Cc1ccc(O)cc1)C(=O)N[C@@H](Cc1ccc(O)cc1)C(=O)N[C@@H](CO)C(=O)N[C@@H](CO)C(=O)N[C@@H](Cc1c[nH]c2ccccc12)C(=O)N[C@@H](Cc1ccc(O)cc1)C(=O)O	/	6%	11%	-10%	-25%	-5%
COc1ccc2[nH]c(=O)c(C(=O)O)cc2c1	-17%	-2%	5%	i	-9%	-3%
CCCCCC1=C2CNC(CCC)(C(=O)OC)C=C2C(C)C1=O (stereo not drawn)	/	-7%	-15%	-2%	/	?
CC1(C)Cc2c(sc3ncn(N)c(=N)c23)CO1	22%	0%	3%	-4%	2%	-1%
O=C(O)c1ccc(NC(=S)NC(=O)c2ccc3ccccc3c2)cc1	-40%	-2%	32µM*	/	?	?
CSc1ccc(C=NNc2ccc(S(=O)(=O)Nc3ccccc3C(=O)O)cc2[N+](=O)[O-])cc1	?	/	-18%	/	?	8.4µM*
Clc1ccccc1COc1ccc(/C=N/n2cnnc2)cc1	?	-14%	79µM*	-11%	2%	18%
COc1ccc(CN(Cc2ccccc2)C(=O)c2ccco2)cc1COc1ccc(NC(C)=O)cc1	-42%	/	4%	/	/	/
CN(CC(=O)Nc1c(Cl)cccc1Cl)C(=O)c1cccc(-n2cccc2)c1	-12%	/	/	/	-26%	4.2µM*
O=C(NCCc1ccccc1)c1ccc2c(c1)N(Cc1c(F)cccc1Cl)C(=O)CS2	5%	-4%	3%	/	-8%	/
Cc1ccc(CC(=O)CCc2ccccc2)cc1	-23%	/	79µM*	/	1%	28%
C/C(CCC(=O)OC[C@@H]1O[C@H](C#Cc2ccccc2)C=C[C@@H]1Oc1ccc(C)cc1)=N/O[C@@H](C)c1cc(-c2c(C)cc(C)cc2C)no1	/	3%[12.4 µM]	7%[21 µM]	i[11.5 µM]	/	15%[12.4 µM]
CC1CCC2C(=O)N3CCCC3C(=O)N2C1c1ccc(Br)cc1 (stereo not drawn)	/	2%[12.4 µM]	1%[21 µM]	4%[11.5 µM]	/	-7%[12.4 µM]
O=c1[nH]c(Nc2ccccc2)cc2cc(Br)ccc12	-15%	/	/	/	/	/
COC(=O)[C@@H](NC(=O)O[C@@H]1C(=O)c2cc(OC)ccc2O[C@H]1c1cccc(OC)c1)C(C)C	/	4%	2%	-2%	/	4%
Cc1c(C)c2cc(Cl)c(O)c(CN(C)C)c2oc1=O	-5%	0%	7%	0%	22µM*	-4%
SMILES	RGS4 inhibitor	BLM inh	TDP1 inh	RECQ1 inh	KAT2A inh	APE1 inh
CC(=O)c1ccc(Sc2ccccc2N)c([N+](=O)[O-])c1	-42%	-11%	11%	2%	-4%	2%
COc1ccccc1CCNC(=O)Cn1c(=O)oc2ccccc21	10%	-4%	18µM*	/	-9%	-43%
COc1ccc(C(CC(=O)N2CCOCC2)c2c(OC)cc(OC)c3c(-c4ccccc4)cc(=O)oc23)cc1 (stereo not drawn)	-1%	22µM*!	-4%	-21%	?	32µM*!
CCOc1ccc(Nc2nc(NCC3CCCO3)c3ccccc3n2)cc1 (stereo not drawn)	1%	28µM*	7%	?	-5%	14%
COc1cc(SSc2cc(OC)cc([N+](=O)[O-])c2N)c(N)c([N+](=O)[O-])c1	-119%	0%	/	-5%	16µM*	-1%
COc1ccc(CN(Cc2ccccc2)C(=O)c2cccc(C#N)c2)cc1COc1ccc(NC(C)=O)cc1	-5%	/	0%	/	/	/
Cc1noc(C)c1-c1cncnc1NC1CC1	/	1%	28µM*	-13%	-9%	7%
COc1ccc(OC)c2c(=S)c3ccccc3[nH]c12	/	-3%	/	-3%	14µM*	?
N=C1/C(=C/c2cccn2-c2ccc([N+](=O)[O-])cc2)C(=O)N=C2SC=CN12	-14%	-16%	0%	-4%	1%	3%
O=C1c2cccc3cccc(c23)N1Cc1cccc(F)c1	-14%	-6%	79µM*	/	-7%	22%
Cc1ccc(S(=O)(=O)N(Cc2ccccc2)Cc2ccco2)cc1	-3%	-11%	3%	-15%	-14%	-6%
Cc1noc(C)c1-c1cc(NC2CC2)ncn1	/	-10%	40µM*	-3%	-27%	5%
COc1ccc(OC)c(C2CC(=O)N3CN(c4ccccc4F)CSC3=C2C#N)c1 (stereo not drawn)	?	7%	10%	14%	8.9µM*	?
CCOc1ccc(N2CSC3=C(C#N)C(c4ccco4)CC(=O)N3C2)cc1 (stereo not drawn)	-19%	?	/	?	?	32µM*
O=C1[O][Bi][O]c2ccccc21	/	-10%	35µM*	/	-16%	/
COc1ccc(OC)c(Nc2nn3c(=O)c4ccccc4nc3s2)c1	/	/	/	/	/	-24%
Cc1ccc(CNc2ncc(N3CCCCC3)cn2)cc1	/	/	/	/	/	13%
O=S(=O)(c1cc(O)ccc1O)c1cccc2c(S(=O)(=O)c3cc(O)ccc3O)cccc12	?	/	/	/	?	2.1µM*
CCOC(=O)c1sc2nc3c(SCC(=O)O)cc(C(=O)c4ccccc4O)cn3c(=O)c2c1C	-17%	-16%	3%	-12%	-10%	?
Cc1noc(C)c1S(=O)(=O)N1CCc2nc(-c3ccccc3)c3c(c2C1)CO[C@@H](C)C3	/	5%[12.4 µM]	11%[12.3 µM]	i[11.5 µM]	/	-1%[12.4 µM]
NC(=O)n1c(O)c(C(=O)c2cccs2)c2cc(Cl)ccc21	/	-12%	26%	14%	-27%	-1%
